Assay results taken from PubChem BioAssay AID624305 (National Center for Advancing Translational Sciences (NCATS), 2012).
Results filed as inconclusive are left out. Unmarked numbers belong to inactive results. Active and inactive are the calls of the source. Calls follow the shape of the dose curve; as a rule, active = well fitted activation curve with a large enough effect; inconclusive = small, poorly fitted or top-dose-only effect; inactive = no such curve, though single readings can be large or run the other way.

Test: qHTS assay for re-activators of p53 using a Luc reporter: Hit Validation; also: nearly all actives have a fitted effect of over 75% in size; as to activation: 0% is about no effect
Settings: p53-responsive luciferase reporter cells, luminescence, H1299 line expressing heat-sensitive Ala138Val p53; series mostly up to 46.1 µM; activation: at the top concentration
How it was run: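 H1299 (p53-null) cells stably carrying p53-A138V and a BP100-luciferase reporter, 1000 cells/well, treated 24 h at 37 deg C. Compounds at several concentrations, 1:5 dilution; nocodazole control; luminescence read after 10 min with detection reagent.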
Potency is read from the fitted curve at half-maximal effect.

SMILES | Potency | activation
C/C(=N/NC(=O)c1ccc2c(c1)OCO2)c1ccc(NC(=O)C(F)(F)F)cc1 | 9.2 µM (active) | 
COc1cccc(-c2nc3cc(C)ccc3o2)c1 | 0.411 µM (active) | 
Cc1cnc(C(=O)OCC(=O)c2csc(N3CCCCC3)n2)cn1 |  | 25%
CS(=O)(=O)c1ccc2nc(NC(=O)c3ccco3)sc2c1 | 14.6 µM (active) | 
COCCCN=C(c1ccco1)n1c(=S)nc(-c2ccco2)n(CCCOC)c1=S |  | 39.6%
O=C(CC1NC2CCCCC2NC1=O)Nc1ccc2c(c1)OCO2 (stereo not drawn) |  | 9.38%
Cc1cc(NC(c2cccnc2)c2ccc3cccnc3c2O)no1 (stereo not drawn) |  | 128%
CCN(CC)C(=O)CNC(=S)N(CCCN1CCOCC1)Cc1cccs1 |  | -10.4%
Oc1ccc(N=Cc2c(O)ccc3ccccc23)cc1 |  | 8.85%
O=C1NCCCc2c1oc1ccc(O)cc21 |  | 41% [at 9.22 µM]
COc1cccc(NC(=O)CCN2CCOCC2)c1 |  | -2.6%
Cc1ccc(OCCCNCCO)c(Br)c1 |  | 39.1%
COc1cc(/C=N/Nc2nc3ccccc3s2)ccc1OC(=O)c1ccccc1F | 1.46 µM (active) | 
c1ccc(-c2cn3c(n2)SCC3)cc1 | 9.2 µM (active) | 
O=C(NC(=S)Nc1cccc(O)c1)C1CCCCC1 | 14.6 µM (active) | 
Cc1c(/C(O)=C2/C(=O)C(=O)N(CCN3CCOCC3)C2c2cccs2)cnn1-c1ccccc1 (stereo not drawn) | 8.2 µM (active) | 
COc1ccc(-c2nnc(SCC(=O)/C(C#N)=C(\C)N)o2)cc1 | 0.326 µM (active) | 
CSCCC(NC(=O)c1ccc(Cl)cc1Cl)C(=O)N1CC(C)OC(C)C1 (stereo not drawn) |  | -22.9%
